Fam108B inh: Fam108B inhibition, counter-screen for RBBP9 inhibitors; recombinant Fam108B, FP-Rh probe fluorescence polarization; inhibition, % at 9.51 µM; 0.33% of 300,000 active; AID 1947;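 active = inhibition above the screen mean inhibition plus 3 SD, computed separately per campaign, cut at about 18% in these data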;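 also: inhibitors lower polarization as less probe binds the enzyme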
PAFAH1B3 inh: blocks human PAF acetylhydrolase 1B catalytic subunit 3; Q15102; recombinant PAFAH1B3, FP-rhodamine probe, fluorescence polarization; inhibition, % at 3.39 µM; 0.28% of 340,000 active; AID 492972;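 active = inhibition above the screen-wide average of all tested compounds plus 3 SD, cut at about 25% in these data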;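 also: 0% = enzyme with DMSO only and 100% = wells lacking PAFAH1B3 protein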
pPAFAH FP inh: pPAFAH (human) enzyme inhibition; Q13093; recombinant pPAFAH, FP-rhodamine probe fluorescence polarization; inhibition, % at 3.39 µM; 1.5% of 330,000 active; AID 463082;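 active = inhibition above the mean inhibition across the screen plus 3 SD, cut at about 25% in these data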;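 also: inhibitors block binding of the rhodamine activity-based probe so polarization drops; 0% = enzyme with DMSO and 100% = wells lacking pPAFAH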
PAFAH1B2 FP inh: blocks human PAF acetylhydrolase 1b catalytic subunit 2. recombinant PAFAH1B2, FP-rhodamine activity probe, fluorescence polarization. inhibition, % at 3.39 µM. 1.2% of 340,000 active. AID 492953;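 active = inhibition above the mean of all tested compounds plus 3 SD, cut at about 24% in these data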;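 also: 0% = enzyme with DMSO and 100% = wells lacking PAFAH1B2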
Target sequence (P68402 whole entry, looked up): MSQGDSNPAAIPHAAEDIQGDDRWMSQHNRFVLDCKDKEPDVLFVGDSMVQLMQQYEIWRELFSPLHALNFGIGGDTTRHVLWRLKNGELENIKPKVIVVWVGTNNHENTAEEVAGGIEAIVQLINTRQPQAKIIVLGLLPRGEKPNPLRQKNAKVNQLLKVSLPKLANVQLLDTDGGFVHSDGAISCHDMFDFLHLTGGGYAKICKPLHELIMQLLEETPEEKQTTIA
PME-1 inh: blocks human protein phosphatase methylesterase 1; recombinant PME-1, FP-Rh probe fluorescence polarization; inhibition, % at 5.9 µM; 0.53% of 320,000 active;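 active = inhibition above the campaign mean of all compounds plus 3 SD, cut at about 26% in these data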;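 also: competitive labeling of PME-1 active site by serine hydrolase directed probe; 0% = PME-1 with DMSO and 100% = wells lacking PME-1 enzyme; inhibitors block probe labeling so polarization falls and inhibition rises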
Target sequence (Q9Y570 whole entry, looked up): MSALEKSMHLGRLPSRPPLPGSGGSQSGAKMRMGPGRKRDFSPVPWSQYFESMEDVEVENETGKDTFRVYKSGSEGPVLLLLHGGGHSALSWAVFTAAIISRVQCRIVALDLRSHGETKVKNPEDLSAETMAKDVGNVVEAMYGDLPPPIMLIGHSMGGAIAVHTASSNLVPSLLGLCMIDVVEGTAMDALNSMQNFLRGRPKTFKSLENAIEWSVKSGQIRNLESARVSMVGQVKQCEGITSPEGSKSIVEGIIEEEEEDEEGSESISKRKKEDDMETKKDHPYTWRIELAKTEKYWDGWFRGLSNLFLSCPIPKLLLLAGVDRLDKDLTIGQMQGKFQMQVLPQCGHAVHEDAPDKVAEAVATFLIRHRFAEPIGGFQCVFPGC
PAFAH2 FP inh: PAFAH2 (human) inhibition; 0.99% of 340,000 active; inhibition, % at 3.39 µM; recombinant PAFAH2, FP-rhodamine activity probe, fluorescence polarization; Q99487;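 active = inhibition above the mean over all tested compounds plus 3 SD, cut at about 30% in these data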;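 also: inhibitors block probe labeling of enzyme so polarization drops; 0% = enzyme with DMSO and 100% = wells lacking PAFAH2 protein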
Numbers without * were called inactive; / = no result shown. Shown are actives, neighbours in structure and some others; about 2.9% of the full set was active somewhere.

SMILES	Fam108B inh	PAFAH1B3 inh	pPAFAH FP inh	PAFAH1B2 FP inh	PME-1 inh	PAFAH2 FP inh
O=C(NC(Cc1ccccc1)C(=O)N1CCN(S(=O)(=O)c2ccccc2)CC1)c1ccccc1 (stereo not drawn)	-1.0	-7.1	-6.3	8.0	0.9	0.6
COC(C/C=C\C(=O)COCc1ccccc1)OC	-0.8	/	25.2*	/	-5.0	/
O=C(COC(=O)c1ccco1)NC(c1ccccc1)c1ccccc1	-3.5	7.2	2.3	2.6	1.7	17.4
Cc1nc2c(c(C)nn2-c2ccccc2)c(C)c1Cl	-2.7	-3.7	0.2	-4.5	-3.4	1.8
CCCNC(=O)C(Cc1cccc(Cl)c1)NC(=O)c1ccc(C#N)cc1 (stereo not drawn)	/	17.5	0.9	-1.4	4.0	6.2
COc1cc(/C=C(\C#N)C(=O)N2CCc3ccccc32)ccc1O	-0.3	8.6	2.8	-2.3	-3.2	3.6
O=C(NC1CC1)C1CCN(S(=O)(=O)c2cc([N+](=O)[O-])ccc2Cl)CC1	/	9.1	32.4*	4.5	-0.7	11.6
O=C(COC(=O)CC12CC3CC(CC(C3)C1)C2)Nc1ncc(Cl)cc1Cl	3.4	-4.1	26.7*	13.2	0.2	20.2
COc1ccc(C(CNC(=O)c2ccc(S(=O)(=O)N(C)C)cc2)N2CCCC2)cc1 (stereo not drawn)	-2.6	-3.9	2.7	-0.2	-3.3	1.3
Cc1c(NC(=O)Nc2cccc(C(F)(F)F)c2)c(=O)n(-c2ccccc2)n1C	4.0	-10.9	6.0	3.0	-1.2	2.2
CC(=O)c1sc(N/N=C\c2ccc(Br)cc2)nc1C	0.6	10.3	6.4	3.4	26.7*	-1.0
CC(C)CCNc1nc(N)c([N+](=O)[O-])c(NCC2CCCO2)n1 (stereo not drawn)	4.4	5.3	3.1	3.4	-0.9	0.9
CC1=NN(c2ccccc2)C(=O)C1C=Nc1ccc(N(C)C)cc1 (stereo not drawn)	0.9	/	34.1*	/	9.9	/
CCC(C)[C@H]1CNCCN1CCc1cc(C(F)(F)F)cc(C(F)(F)F)c1 (stereo partly drawn)	3.8	0.1	-3.0	1.7	-8.2	8.8
CC(OC(=O)c1ccc([N+](=O)[O-])s1)C(=O)Nc1ncc(Cl)cc1Cl (stereo not drawn)	2.9	30.2*	25.8*	17.4	-7.8	29.8*
CC(C)Cc1ccc(C(C)C(=O)Nc2ccc(O)cc2)cc1 (stereo not drawn)	2.7	2.9	-1.4	3.2	-6.2	-8.8
CCOC(=O)c1c(C)n(-c2ccc(C)cc2)c2ccc(OCC(O)CNCCCO)cc12 (stereo not drawn)	-1.2	-4.2	11.3	4.0	-4.2	-1.4
O=C(Cc1ccc(F)cc1)N1CCN(c2ccc(F)cc2)CC1	-3.9	10.8	1.9	-0.6	-1.0	-0.1
O=C(O)c1cnn(-c2nc(-c3ccc(Br)cc3)cs2)c1C(F)(F)F	-0.1	12.6	10.0	40.5*	2.7	1.9
Cc1ccc(C(=O)CSc2nc(-c3ccccc3)ccc2C#N)cc1	1.8	-0.9	-2.7	1.4	0.7	3.7
COCCCNc1nc2c(-c3ccc(Cl)cc3)nnn2c2ccccc12	1.0	-0.2	-3.2	2.1	-0.2	1.9
O=C(N1CCOCC1)N1CCN(S(=O)(=O)c2ccc(Cl)cc2)CC1	-4.1	10.2	2.8	24.9*	-0.4	4.0
COc1cccc(N2CCN(c3ccc4nnc(CCC(=O)Nc5ccc(OC)c(OC)c5)n4n3)CC2)c1	-1.6	-0.6	6.4	0.9	-3.1	12.4
CCCCN(C)CCCNC(=O)c1cn(CC)c2ccc(S(=O)(=O)N3CCc4ccccc4C3)cc2c1=O	1.8	6.6	-6.2	0.9	40.5*	1.1
COc1cccc(N=Nc2c(N)[nH]n3c(=O)c4c(nc23)CCCC4)c1	7.6	/	29.9*	/	-2.0	/
SMILES	Fam108B inh	PAFAH1B3 inh	pPAFAH FP inh	PAFAH1B2 FP inh	PME-1 inh	PAFAH2 FP inh
CC(C)(C)c1ccc(CCC(CC(=O)O)CC(=O)O)cc1	-2.1	14.3	6.6	26.6*	-1.4	-1.0
COc1ccc(S(=O)(=O)Nc2cccc(Cl)c2)cc1OC	-1.9	7.2	10.4	5.0	4.2	3.6
CCOc1ccc2nc(N3CCC(C(=O)N4CCN(c5ccccn5)CC4)CC3)sc2c1	-2.8	5.1	-2.1	4.3	-2.1	1.1
Cc1cc(N2CCN(c3nnnn3-c3ccccc3)CC2)n2ncnc2n1	-0.7	12.2	1.4	1.8	2.6	1.7
O=c1cc(-c2ccc(O)c(O)c2)oc2cc(O[C@@H]3O[C@H](CO)[C@@H](O)[C@H](O)[C@H]3O)cc(O)c12	/	66.6*	15.3	67.0*	/	52.4*
O=C(CSc1nnc(CNc2ccc(Cl)cc2)o1)Nc1nc2c(s1)CCCC2	1.0	5.8	22.0	24.3*	9.3	12.1
COc1ccc(C)cc1NC(=O)CN1CCN(S(=O)(=O)c2ccc(Cl)cc2)CC1	2.8	9.3	-4.3	27.6*	1.5	2.3
CC1CC(C)CN(C(=O)c2cccc3c2-c2ccccc2C3=O)C1 (stereo not drawn)	-1.0	6.8	5.0	27.6*	-0.2	4.2
COc1ccc(NS(=O)(=O)c2ccc(OC)c(N(C)S(=O)(=O)c3ccc(Cl)cc3)c2)cc1	-3.4	-4.5	28.0*	0.5	0.6	-1.9
CC1CCN(S(=O)(=O)c2ccc(NC(=O)c3ccncc3)cc2)CC1	0.2	14.2	-0.9	28.9*	-1.8	-2.5
CCc1nnc(NC(=O)CSc2nc(C)c3c(c2C#N)CCCC3)s1	4.9	3.2	8.4	6.8	33.5*	0.8
C=CC[C@H](CC(=O)NCCO)C(=O)N[C@H](COC(=O)[C@@H](CC=C)Cc1ccc(F)cc1)c1ccccc1	/	5.6	5.4	25.0*	/	-1.3
COc1cccc(CNc2ccc(N3CCCCC3)cc2)c1OC	-5.8	5.4	0.7	-0.9	-6.1	4.5
O=C(c1ccc(COc2ccc(Br)cc2)o1)N1N=C(C(F)F)CC1(O)C(F)F (stereo not drawn)	-4.7	-2.0	10.4	28.9*	-3.9	-1.6
O=C(Oc1ccc2c(-c3ccccc3)cc(=O)oc2c1)C1CCCCC1	-4.4	2.5	31.5*	-2.2	-0.3	-6.3
Cc1ccc(SC(C)C(=O)Nc2cccc(N(C)S(C)(=O)=O)c2)cc1 (stereo not drawn)	-3.0	6.0	1.7	3.7	-4.0	-4.3
Cc1cccc(NC(=O)NNC(=O)c2cc3ccccc3cc2O)c1C	-1.1	11.3	33.8*	0.4	-1.4	5.5
COc1cc2c(C#N)c(N3CCN(c4ccccc4OC)CC3)nc(N)c2c(N)n1	11.8	16.9	10.6	-3.0	72.5*	5.3
CCCCC(CC)c1nnc(NC(=O)c2cccs2)s1 (stereo not drawn)	/	15.1	/	27.2*	/	7.0
COc1ccc(C)cc1NC(=O)CN1CCN(S(=O)(=O)c2ccc(C(C)C)cc2)CC1	-1.6	2.7	1.7	0.0	2.9	-0.3
Nc1ncnc2c1nc(Sc1ccc(Cl)cc1)n2[C@@H]1O[C@@H]2COP(=O)(O)O[C@H]2[C@H]1O	-3.9	4.0	2.4	25.8*	-2.6	-4.5
CC(C)(C)c1ccc(C(CC(=O)O)NC(=O)Cc2ccc(F)cc2)cc1 (stereo not drawn)	-1.6	/	2.5	/	-1.8	/
CC1CCCN(CC(=O)Nc2ccc(S(=O)(=O)N3CCCCC3)cc2)C1 (stereo not drawn)	2.4	2.0	-3.1	3.4	0.6	-3.9
